Experimental findings from PubChem BioAssay AID504545 (Broad Institute, 2011) are described below.

Entries with a potency or affinity are not part of this list. Inconclusive results are not listed. Unmarked numbers belong to inactive results. The rule behind the calls is not given here.

Sequence of Cyclin-dependent kinase 5 activator 1 (Homo sapiens) + Cyclin-dependent kinase 5 (Homo sapiens) (Q00535 whole entry, looked up): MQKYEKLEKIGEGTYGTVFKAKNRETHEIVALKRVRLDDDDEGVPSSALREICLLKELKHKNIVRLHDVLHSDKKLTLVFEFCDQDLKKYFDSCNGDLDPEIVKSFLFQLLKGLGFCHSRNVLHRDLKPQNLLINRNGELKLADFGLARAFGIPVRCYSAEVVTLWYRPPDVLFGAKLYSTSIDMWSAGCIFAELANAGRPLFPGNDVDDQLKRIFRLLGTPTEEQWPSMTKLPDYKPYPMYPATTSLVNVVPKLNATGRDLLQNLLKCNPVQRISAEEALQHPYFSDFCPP
Sequence of Cyclin-dependent kinase 5 activator 1 (Homo sapiens) + Cyclin-dependent kinase 5 (Homo sapiens) (Q15078 whole entry, looked up): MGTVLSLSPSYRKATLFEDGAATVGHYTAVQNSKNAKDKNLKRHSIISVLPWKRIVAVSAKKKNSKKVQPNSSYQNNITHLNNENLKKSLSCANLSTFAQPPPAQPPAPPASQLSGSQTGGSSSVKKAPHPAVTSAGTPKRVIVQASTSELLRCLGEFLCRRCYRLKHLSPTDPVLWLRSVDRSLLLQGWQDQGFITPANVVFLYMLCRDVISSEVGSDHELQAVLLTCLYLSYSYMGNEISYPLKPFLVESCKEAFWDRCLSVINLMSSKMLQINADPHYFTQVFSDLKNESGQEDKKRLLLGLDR

This assay concerns the target Cyclin-dependent kinase 5 activator 1 (Homo sapiens) + Cyclin-dependent kinase 5 (Homo sapiens) (UniProt Q15078+Q00535). The assay can be described thus: CDK5/p35 kinase inhibitors, dose response, biochemical, cherry-picked samples, set 2 (AID 504545). The following applies: biochemical plate reader; series mostly up to 30 µM; activity change, negative = inhibition: at the top concentration.
As for `Cc1ccc2nc(NCc3ccccc3)c(C#N)cc2c1`, the “activity change, negative = inhibition” value is 15.1%. Consider `CCc1cc(C(=O)c2ccc(OC)cc2)c(N)s1`, for which the “activity change, negative = inhibition” value was 13%. The figure for `COc1cccc(C(=O)N2CCN(c3ccccn3)CC2)c1` is 11.5%; for `COc1ccc(C(=O)N2CCN(c3ccccn3)CC2)cc1` it is 7.99%; for `CC(C)=CCNc1ncnc2c1c(C#N)cn2C1OC(CO)C(O)C1O` (stereo not drawn) it is -10.9%. The figure for `O=C(NNC(=O)c1cccs1)c1ccccc1` is -8.86%.

On to `O=C(O)c1ccc(/C=N/Nc2ncc(C(F)(F)F)cc2Cl)cc1`, for which the “activity change, negative = inhibition” value was -5.86%. Take `Oc1ccc(C=NNc2ccccn2)c(O)c1`: the “activity change, negative = inhibition” value is -16.7%. `CCOc1cc(C(=O)N2CCN(c3ccccn3)CC2)cc(OCC)c1OCC`: the “activity change, negative = inhibition” value is 3.8%. Then `COc1cc(OC)cc(C(=O)N2CCN(c3ccccn3)CC2)c1`, with 1.08%.

Turning to `CC(C)(C)N=Cc1c(O)ccc2oc3c(c12)CCCC3`, the “activity change, negative = inhibition” value was -1.17%. On to `Cc1cccc(/N=C/c2c(O)ccc3oc4c(c23)CCCC4)n1`, for which the “activity change, negative = inhibition” value is 4.05%. For the compound `Cc1ccc2nc(Cl)c(C#N)cc2c1`, the “activity change, negative = inhibition” value is 8.05%. Take `NC(=S)N/N=C/c1c(O)c(Br)cc2oc3c(c12)CCCC3`: the “activity change, negative = inhibition” value is -15.6%.

For the compound `C=CC(=O)Nc1ccc(Nc2ccnc(Nc3ccc(N4CCN(C)CC4)cc3)n2)cc1`, the “activity change, negative = inhibition” value is 14.6%. On to `CC(C)n1cnc2c(NCc3ccc(S(N)(=O)=O)cc3)nc(NCc3ccc(S(N)(=O)=O)cc3)nc21`, for which the “activity change, negative = inhibition” value was -18.7%.

In the case of `Cc1nn(-c2ccccn2)c2c1C(=O)CC(C)(C)C2Br` (stereo not drawn), the “activity change, negative = inhibition” value is 5.29%. In the case of `COc1cc(OC)c(C(=O)N2CCN(c3ccccn3)CC2)cc1OC`, the “activity change, negative = inhibition” value is 4.37%. For `COc1ccc2nc(C)cc(Nc3ccc(C)cc3)c2c1`, the “activity change, negative = inhibition” value was 7.73%. Then `COc1cc(OC)cc(C(=O)NNC(=O)c2ccccn2)c1`, with 6.58%. The figure for `Oc1ccc(/C=N/Nc2cccc(Cl)n2)c(O)c1` is -0.378%; for `CC(C)n1cnc2c(N(C)c3cccc(Cl)c3)nc(N(CCO)CCO)nc21` it is 3.33%. Consider `O=C(O)CCC(=O)NCCn1c(-c2ccccc2)csc1=Nc1ccccc1`, for which the “activity change, negative = inhibition” value is -2.41%. Then `O=C(c1ccc2c(c1)OCO2)N1CCN(c2ccccn2)CC1`, with 13.9%; and `COc1ccc2oc(C(=O)NCCC(C)C)c(C)c2c1`, with 15.4%; and `CC(C)(C)c1ccc(C(=O)O/N=C(\N)c2ccccn2)cc1`, with 11.4%. For the compound `Cc1ccc(C(=O)O/N=C(\N)c2ccccn2)cc1C`, the “activity change, negative = inhibition” value was 12.2%. `COc1ccc(Nc2nccc(-c3ccc([N+](=O)[O-])cc3)n2)cc1`: the “activity change, negative = inhibition” value was -9.28%.
